Test [1] in a line: MultiTox-Fluor Cytotoxicity Assay - LYMP1-001 - Live Cells (AID 947).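 Further: 0% = DMSO only and full inhibition = tetraoctylammonium bromide control.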 To be noted: LYMP1-001 lymphoblastoid cells, live-cell protease fluorescence viability; series mostly up to 92.2 µM.
The nature of test [2]: Cell Viability - LYMP2-004 (AID 966).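 Further: cells exposed to compound for 24 h; plate controls were DMSO only for no effect and tetraoctylammonium bromide control for full effect; nearly all actives have a fitted effect of over 65% in size.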 To be noted: LYMP2-004 lymphoblastoid cell viability, qHTS; series mostly up to 92.2 µM. A digest of the protocol:
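qHTS cytotoxicity: human lymphoblastoid line, 24 hr compound treatment, 37 C, complete medium. Viability read as cellular ATP via luciferase luminescence; tetraoctylammonium bromide served as positive control.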

Test [3] in a line: Cell Viability - LYMP2-009 (AID 968).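 Further: cells exposed to compound for 24 h at 37 °C; 0% = DMSO alone and the full-kill end = tetraoctylammonium bromide at 92 µM; nearly all actives have a fitted effect of over 55% in size.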 To be noted: LYMP2-009 lymphoblastoid cell viability; series mostly up to 92.2 µM.
Test [4] can be described thus: Cell Viability - LYMP2-010 (AID 981).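 Further: cells exposed to compound for 24 hours at 37 °C; nearly all actives have a fitted effect of over 55% in size.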 Further: potency means the concentration at half of the fitted maximal effect. To be noted: LYMP2-010 lymphoblastoid cell viability, qHTS; series mostly up to 92.2 µM. A digest of the protocol:
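Steps: seed 2500 LYMP2-010 cells per well; incubate 5 hr at 37 C; add compound; incubate 24 hr at 37 C; add CellTiter-Glo, wait 30 min at room temperature; read luminescence. Concentration-response fitted to Hill equation for AC50.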

The nature of test [5]: Cell Viability - LYMP2-012 (AID 982).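 Further: cellular ATP by luciferase luminescence where a drop means cytotoxicity; cells exposed to compound for one day before reading; 0% = DMSO only and full loss = 92 µM tetraoctylammonium bromide; nearly all actives have a fitted effect of over 55% in size.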 As to conditions: LYMP2-012 lymphoblastoid cell viability qHTS; series mostly up to 92.2 µM.
Test [6] deals with Estrogen receptor (Homo sapiens) (UniProt P03372). Description: qHTS assay for small molecule antagonists of estrogen receptor alpha signaling (AID 588513; active means well fitted curve in the direction sought with a large enough effect in the signal ratio, with a control signal flat, not every such curve was filed as active; the % refers to the signal ratio; further: on the % scale 0 is the no-effect control and ±100 the full control effect). To be noted: ER-alpha-UAS-bla HEK293, beta-lactamase ratio, antagonist mode; series mostly up to 76.9 µM. Summed up: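 ER-alpha-UAS-bla GripTite HEK 293 cells in medium with 2% charcoal/dextran-treated FBS were preincubated 4 h at 37 C, dosed with compound (1:2 titration), stimulated with 0.5nM 17-beta-estradiol for 18 h, then read by CCF4 beta-lactamase fluorescence.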

The target is the same in test [7]. Description: qHTS assay for small molecule agonists of estrogen receptor alpha signaling (AID 588514; calls by dose curve;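 further: 0% = vehicle only and 100% = reference agonist; nearly all actives have a fitted effect of over 70% in size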). To be noted: ER-alpha-UAS-bla HEK293, beta-lactamase ratio, 18 h; series mostly up to 76.8 µM. Summed up:
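Efficacy is expressed against 20 nM 17-beta-estradiol (100%) and DMSO basal (0%); EC50 from Hill equation. Assay: beta-lactamase reporter in ER-alpha-UAS-bla HEK 293 cells, 18 h compound incubation, CCF4 detection.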

Test [8] addresses Glucocorticoid receptor (Homo sapiens) (UniProt P04150). Briefly: qHTS assay for small molecule agonists of glucocorticoid receptor signaling (AID 588532; active means well fitted curve in the direction sought with a large enough effect in the signal ratio, with a control signal flat; the % refers to the signal ratio;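 further: 100% = dexamethasone at 0.1 µM and 0% = DMSO only wells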). To be noted: HeLa MMTV-bla, beta-lactamase ratio, agonist, 18 h; stronger effect = higher value; percent of dexamethasone control, DMSO zero. Summed up: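 Stimulation of a glucocorticoid response element-driven beta-lactamase gene was measured in HeLa cells. Responses were scaled between DMSO basal and 0.1 uM dexamethasone, then fitted for half-maximal stimulation.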

Test [9] has the same target. Description: qHTS assay for small molecule antagonists of glucocorticoid receptor signaling (AID 588533; active means well fitted inhibition curve with a large enough effect in the signal ratio, with a control signal flat, not every such curve was filed as active; the % refers to the signal ratio;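 further: cells stimulated with 2 nM dexamethasone as agonist; on the % scale 0 is the no-effect control and ±100 the full control effect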). As to conditions: HeLa MMTV-bla, GRE beta-lactamase ratio, antagonist mode, 18 h; series mostly up to 76.8 µM. Summed up: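 Antagonist-mode qHTS: compound titrations added to GRE-bla HeLa cells, then dexamethasone 2 nM final; 18 h, 37 C. CCF4 FRET fluorescence normalized to dexamethasone and DMSO; IC50 from Hill fit.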

Test [10] concerns the target Peroxisome proliferator-activated receptor delta (Homo sapiens) (UniProt Q03181). Briefly: qHTS assay for small molecule agonists of peroxisome proliferator-activated receptor delta signaling (AID 588534; calls by dose curve;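 further: 0% = DMSO basal wells and 100% = positive control agonist at 10 µM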). To be noted: HEK293T PPARdelta-UAS-bla, beta-lactamase ratio, 18 h; series mostly up to 76.7 µM. A digest of the protocol:
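Agonist-mode qHTS; reporter cells, 5 hrs 37 C pre-incubation; compound titration, 18 hrs 37 C; CCF4 dye, 2 hrs RT; fluorescence read. EC50/efficacy via Hill fit.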

The target of test [11] is Peroxisome proliferator-activated receptor gamma (Homo sapiens) (UniProt P37231). Description: qHTS assay for small molecule agonists of peroxisome proliferator-activated receptor gamma signaling (AID 588536; active means well fitted curve in the direction sought with a large enough effect in the signal ratio, with a control signal flat, not every such curve was filed as active; the % refers to the signal ratio;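 further: 0% = DMSO basal wells and 100% = rosiglitazone at 2 µM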). To be noted: HEK293 PPARg-UAS-bla, beta-lactamase ratio, 16 h, percent of rosiglitazone response, DMSO as zero; series mostly up to 76.7 µM. Summed up:
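Cells were plated and held 6–6.5 h at 37 C, then compounds were added as a titration series. After a further 16 h, CCF4 dye was loaded for 2 h at room temperature and emission at 460/530 nm recorded.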

Test [12] addresses Thyroid hormone receptor beta (Homo sapiens) (UniProt P10828). Description: qHTS assay for small molecule agonists of thyroid hormone receptor beta signaling (AID 588545; calls by dose curve). To be noted: TR-UAS-bla GripTite HEK 293, beta-lactamase ratio, agonist mode, 18 h, percent of T3 response, DMSO as zero; series mostly up to 76.7 µM. A digest of the protocol:
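HEK 293 TR-UAS-bla; agonist mode; 18 hrs, 37 C; CCF4, ex 405/em 460 and 530 nm; norm. T3 10 nM = 100%, DMSO = 0%; Hill fit → EC50, efficacy.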

For test [13] the target is unchanged. Briefly: qHTS assay for small molecule antagonists of thyroid hormone receptor beta signaling (AID 588547; active means well fitted inhibition curve with a large enough effect in the signal ratio, with a control signal flat, not every such curve was filed as active; the % refers to the signal ratio;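 further: cells stimulated with 0.4 nM T3 agonist during compound exposure; on the % scale 0 is the no-effect control and ±100 the full control effect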). As to conditions: TR-UAS-bla HEK293, beta-lactamase ratio, antagonist mode, 18 h. A digest of the protocol:
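TR-UAS-bla GripTite HEK293 cells in 2% charcoal/dextran FBS medium were preincubated 4 h at 37 C, given compound (0.59 nM to 92 uM) plus 0.4 nM T3 (final) for 18 h, then CCF4 for 2 h at RT; Hill fit gave IC50.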

The target of test [14] is Voltage-gated inwardly rectifying potassium channel KCNH2 (Homo sapiens) (UniProt Q12809). Briefly: qHTS Assay for Small Molecule Inhibitors of the Human hERG Channel Activity (AID 588834).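 Further: top concentration of the series differs between compounds; on the % scale 0 is the no-effect control and ±100 the full control effect; lower thallium flux fluorescence means stronger hERG block; nearly all actives have a fitted effect of over 50% in size.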 To be noted: U2OS BacMam hERG, FluxOR thallium flux fluorescence; series mostly up to 92.2 µM. A digest of the protocol:
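In hERG-transduced U2OS cells, dye-loaded for 1 hr at room temperature in dark, test compounds incubated 10 min at 37 °C before thallium stimulation. AC50 values derived by Hill modelling of concentration-response.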

The nature of test [15]: qHTS assay for small molecule activators of the p53 signaling pathway (AID 651743; active means well fitted activation curve with a large enough effect in the signal ratio, not every such curve was filed as active; the % refers to the signal ratio; further: % of control where 0% means no effect). To be noted: HCT-116 p53RE-bla, beta-lactamase FRET ratio, 16 h; activation: stronger effect = higher value. A digest of the protocol: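 Agonist-mode quantitative HTS in HCT-116 cells carrying a p53-response-element beta-lactamase reporter; 16 h compound treatment at 37 C, then FRET substrate loading for 2 h at room temperature and fluorescence read.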

For test [16], the target named is Nuclear receptor ROR-gamma (Homo sapiens) (UniProt P51449). Description: qHTS assay for small molecule antagonists of the retinoid-related orphan receptor gamma (ROR-gamma) signaling pathway (AID 651802).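 Further: CHO cells with doxycycline-induced ROR-gamma expression; on the % scale 0 is the no-effect control and ±100 the full control effect; nearly all actives have a fitted effect of over 60% in size.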 As to conditions: ROR-gamma antagonist cell reporter assay; series mostly up to 92.2 µM. Summed up: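 Steps: cells dispensed; compound or DMSO transferred by pin tool; doxycycline added to induce the ROR response element-driven luciferase; plates held 16hr at 37C; ONE-Glo added and luminescence measured.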

The nature of test [17]: qHTS assay for small molecule antagonists of the retinoid-related orphan receptor gamma (ROR-gamma) signaling pathway - cell viability counter screen (AID 720652; active means well fitted curve in the direction sought with a large enough effect in the repeat runs; an effect the other way counts as inactive or inconclusive;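 further: CHO reporter cells with doxycycline-induced ROR-gamma expression; compound exposure lasted 16 hr before ATP read; on the % scale 0 is the no-effect control and ±100 the full control effect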). As to conditions: RORgamma reporter cell line viability counter screen; series mostly up to 92.2 µM. A digest of the protocol:
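Steps: seed CHO cells bearing TET-inducible ROR and ROR response element-luciferase; rest 5 hr at 37 C; add compound, then doxycycline; incubate 16 hr; add CellTiter-Glo and read luminescence as ATP-based viability.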

Test [18] deals with Nuclear receptor subfamily 1 group I member 2 (Rattus norvegicus) (UniProt Q9R1A7). Description: qHTS assay for small molecule activators of the rat pregnane X receptor (rPXR) signaling pathway (AID 651751; call rule not given here; further: 0% is about no effect). To be noted: rPXR reporter cells, luciferase (One-Glo), 24 h.
Test [19] is described as follows: qHTS assay for small molecule activators of the human pregnane X receptor (PXR) signaling pathway (AID 720659; call rule not given here; further: 0% is about no effect). To be noted: DPX-2 HepG2 CYP3A4-luciferase, 24 h; series mostly up to 92.3 µM.
Test [20] deals with Cytochrome P450 3A4 (Homo sapiens) (UniProt P08684). Description: qHTS Assay for Inhibitors and Substrates of Cytochrome P450 3A4 (AID 884). Further: on the % scale 0 is the no-effect control and ±100 the full control effect; nearly all actives have a fitted effect of over 50% in size. To be noted: recombinant CYP3A4, Luciferin-PPXE luminescence; series mostly up to 57.1 µM. A digest of the protocol: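 Luminescent readout of luciferin produced by CYP3A4 (20 nM) dealkylation of Luciferin-PPXE, 25 uM (its KM). NADPH-driven reaction ran 60 min at RT after 10 min compound preincubation; data scaled to 57 uM ketoconazole as 100% inhibition.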

“And” between values parts separate entries of the source, which are not always exact repeats. Equal entries are not always repeated. A number with no mark means an inactive call. Inconclusive results are not listed. The source made the active and inactive calls. Unless noted, the call rests on the fitted dose curve; in most records, active means well fitted curve in the direction sought with a large enough effect; inconclusive means small, poorly fitted or top-dose-only effect, or another doubt; inactive means no such curve, though single readings can be large; an effect the other way counts as inactive or inconclusive.

Thyroid hormone receptor beta (Homo sapiens), sequence (P10828 whole entry, looked up): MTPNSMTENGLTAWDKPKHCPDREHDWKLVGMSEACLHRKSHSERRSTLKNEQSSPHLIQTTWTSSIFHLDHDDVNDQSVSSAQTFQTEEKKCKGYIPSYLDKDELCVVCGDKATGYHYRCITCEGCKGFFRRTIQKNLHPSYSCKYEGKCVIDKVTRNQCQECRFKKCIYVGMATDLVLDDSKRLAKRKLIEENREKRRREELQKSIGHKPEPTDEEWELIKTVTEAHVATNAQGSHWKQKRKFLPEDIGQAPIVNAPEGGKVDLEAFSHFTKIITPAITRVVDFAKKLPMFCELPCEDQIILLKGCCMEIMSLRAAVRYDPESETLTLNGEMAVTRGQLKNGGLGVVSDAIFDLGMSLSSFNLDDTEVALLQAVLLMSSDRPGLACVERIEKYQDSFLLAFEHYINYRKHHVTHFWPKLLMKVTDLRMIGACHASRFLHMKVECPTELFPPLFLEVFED
Voltage-gated inwardly rectifying potassium channel KCNH2 (Homo sapiens), sequence (Q12809 whole entry, looked up): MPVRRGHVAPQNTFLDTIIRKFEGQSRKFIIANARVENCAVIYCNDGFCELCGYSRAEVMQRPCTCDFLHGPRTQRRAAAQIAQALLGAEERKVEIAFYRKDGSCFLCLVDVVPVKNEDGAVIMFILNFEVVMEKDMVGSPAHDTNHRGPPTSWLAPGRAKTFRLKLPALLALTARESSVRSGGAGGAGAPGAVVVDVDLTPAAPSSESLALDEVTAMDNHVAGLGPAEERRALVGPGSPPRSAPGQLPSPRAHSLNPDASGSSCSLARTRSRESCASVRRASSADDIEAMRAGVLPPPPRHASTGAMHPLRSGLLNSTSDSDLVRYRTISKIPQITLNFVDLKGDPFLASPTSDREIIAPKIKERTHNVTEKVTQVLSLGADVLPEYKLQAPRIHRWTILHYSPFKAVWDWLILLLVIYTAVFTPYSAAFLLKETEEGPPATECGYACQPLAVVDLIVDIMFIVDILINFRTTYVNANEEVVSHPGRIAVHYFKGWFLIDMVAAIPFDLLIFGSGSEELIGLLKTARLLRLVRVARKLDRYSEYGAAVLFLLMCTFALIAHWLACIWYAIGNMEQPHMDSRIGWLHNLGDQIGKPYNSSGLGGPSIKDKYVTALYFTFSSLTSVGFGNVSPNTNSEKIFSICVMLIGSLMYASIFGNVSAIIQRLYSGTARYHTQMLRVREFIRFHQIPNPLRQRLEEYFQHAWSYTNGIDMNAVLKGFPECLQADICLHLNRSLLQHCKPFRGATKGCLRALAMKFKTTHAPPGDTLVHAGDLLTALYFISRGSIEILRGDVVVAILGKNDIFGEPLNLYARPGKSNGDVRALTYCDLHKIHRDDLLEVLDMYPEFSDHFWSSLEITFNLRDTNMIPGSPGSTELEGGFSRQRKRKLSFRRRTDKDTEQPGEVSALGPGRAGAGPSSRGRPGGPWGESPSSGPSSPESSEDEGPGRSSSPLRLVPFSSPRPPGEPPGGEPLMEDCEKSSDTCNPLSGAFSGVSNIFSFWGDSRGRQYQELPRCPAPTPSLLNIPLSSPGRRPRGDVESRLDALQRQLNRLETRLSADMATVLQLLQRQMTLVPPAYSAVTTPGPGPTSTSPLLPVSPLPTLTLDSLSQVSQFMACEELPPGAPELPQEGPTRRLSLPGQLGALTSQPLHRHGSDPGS
Peroxisome proliferator-activated receptor gamma (Homo sapiens), sequence (P37231 whole entry, looked up): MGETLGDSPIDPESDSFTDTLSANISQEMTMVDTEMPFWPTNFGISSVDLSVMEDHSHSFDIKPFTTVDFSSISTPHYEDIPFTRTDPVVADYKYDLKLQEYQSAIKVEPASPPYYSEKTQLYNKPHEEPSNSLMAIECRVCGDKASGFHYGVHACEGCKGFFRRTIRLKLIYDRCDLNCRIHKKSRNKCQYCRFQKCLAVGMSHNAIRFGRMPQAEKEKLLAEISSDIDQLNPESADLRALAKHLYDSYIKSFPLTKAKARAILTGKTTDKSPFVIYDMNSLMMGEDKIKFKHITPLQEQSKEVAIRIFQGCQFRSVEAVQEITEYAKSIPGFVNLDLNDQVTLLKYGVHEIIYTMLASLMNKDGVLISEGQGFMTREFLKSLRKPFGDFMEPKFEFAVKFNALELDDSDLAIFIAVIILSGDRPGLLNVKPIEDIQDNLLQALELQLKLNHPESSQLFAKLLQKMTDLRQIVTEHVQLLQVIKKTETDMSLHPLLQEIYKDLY
Peroxisome proliferator-activated receptor delta (Homo sapiens), sequence (Q03181 whole entry, looked up): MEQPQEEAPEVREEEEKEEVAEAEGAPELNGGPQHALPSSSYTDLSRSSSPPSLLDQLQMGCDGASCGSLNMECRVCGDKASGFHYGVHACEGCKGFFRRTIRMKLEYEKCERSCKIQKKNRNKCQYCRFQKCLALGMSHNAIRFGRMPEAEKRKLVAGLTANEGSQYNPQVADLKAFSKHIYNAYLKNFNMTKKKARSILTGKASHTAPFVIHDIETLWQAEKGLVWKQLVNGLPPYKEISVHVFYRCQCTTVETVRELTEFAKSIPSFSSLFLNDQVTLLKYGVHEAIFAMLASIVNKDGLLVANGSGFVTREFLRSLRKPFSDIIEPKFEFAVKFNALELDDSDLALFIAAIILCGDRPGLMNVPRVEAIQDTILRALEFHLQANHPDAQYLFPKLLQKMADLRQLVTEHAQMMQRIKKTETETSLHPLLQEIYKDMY
Nuclear receptor ROR-gamma (Homo sapiens), sequence (P51449 whole entry, looked up): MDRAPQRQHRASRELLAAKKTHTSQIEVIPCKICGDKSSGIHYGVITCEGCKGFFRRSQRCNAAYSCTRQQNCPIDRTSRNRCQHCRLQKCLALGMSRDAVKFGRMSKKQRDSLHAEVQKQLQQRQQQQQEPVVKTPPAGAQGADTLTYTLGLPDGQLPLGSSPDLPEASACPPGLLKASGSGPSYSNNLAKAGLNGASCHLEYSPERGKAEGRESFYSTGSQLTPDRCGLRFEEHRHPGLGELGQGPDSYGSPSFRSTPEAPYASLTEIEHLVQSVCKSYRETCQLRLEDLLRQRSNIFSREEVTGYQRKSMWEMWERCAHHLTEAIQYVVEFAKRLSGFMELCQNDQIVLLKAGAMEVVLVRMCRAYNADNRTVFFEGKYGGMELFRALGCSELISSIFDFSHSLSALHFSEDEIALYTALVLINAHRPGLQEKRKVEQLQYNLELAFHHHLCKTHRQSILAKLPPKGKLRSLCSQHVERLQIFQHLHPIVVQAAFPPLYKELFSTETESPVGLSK
Nuclear receptor subfamily 1 group I member 2 (Rattus norvegicus), sequence (Q9R1A7 whole entry, looked up): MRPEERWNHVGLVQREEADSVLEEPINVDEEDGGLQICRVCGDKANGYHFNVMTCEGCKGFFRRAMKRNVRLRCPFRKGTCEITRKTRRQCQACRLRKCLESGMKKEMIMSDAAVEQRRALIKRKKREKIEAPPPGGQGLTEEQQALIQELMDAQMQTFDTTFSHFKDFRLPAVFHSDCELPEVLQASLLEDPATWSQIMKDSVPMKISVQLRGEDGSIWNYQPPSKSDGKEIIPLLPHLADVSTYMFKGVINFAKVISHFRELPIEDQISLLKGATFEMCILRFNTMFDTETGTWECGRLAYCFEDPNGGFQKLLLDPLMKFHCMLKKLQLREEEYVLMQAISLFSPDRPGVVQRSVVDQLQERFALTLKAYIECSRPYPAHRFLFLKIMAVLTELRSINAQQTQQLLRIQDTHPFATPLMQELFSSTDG
Cytochrome P450 3A4 (Homo sapiens), sequence (P08684 whole entry, looked up): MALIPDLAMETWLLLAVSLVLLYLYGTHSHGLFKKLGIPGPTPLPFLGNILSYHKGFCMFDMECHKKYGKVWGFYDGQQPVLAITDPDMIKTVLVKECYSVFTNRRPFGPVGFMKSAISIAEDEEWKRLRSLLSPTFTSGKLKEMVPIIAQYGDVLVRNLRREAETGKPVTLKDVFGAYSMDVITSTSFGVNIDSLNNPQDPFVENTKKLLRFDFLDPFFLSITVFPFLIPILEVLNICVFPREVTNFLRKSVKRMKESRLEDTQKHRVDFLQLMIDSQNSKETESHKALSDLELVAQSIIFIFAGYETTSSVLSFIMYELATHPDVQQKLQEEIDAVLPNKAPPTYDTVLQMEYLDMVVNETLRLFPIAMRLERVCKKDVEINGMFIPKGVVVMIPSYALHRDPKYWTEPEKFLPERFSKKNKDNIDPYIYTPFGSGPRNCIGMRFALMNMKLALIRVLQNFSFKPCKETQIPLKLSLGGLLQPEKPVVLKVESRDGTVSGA
Glucocorticoid receptor (Homo sapiens), sequence (P04150 whole entry, looked up): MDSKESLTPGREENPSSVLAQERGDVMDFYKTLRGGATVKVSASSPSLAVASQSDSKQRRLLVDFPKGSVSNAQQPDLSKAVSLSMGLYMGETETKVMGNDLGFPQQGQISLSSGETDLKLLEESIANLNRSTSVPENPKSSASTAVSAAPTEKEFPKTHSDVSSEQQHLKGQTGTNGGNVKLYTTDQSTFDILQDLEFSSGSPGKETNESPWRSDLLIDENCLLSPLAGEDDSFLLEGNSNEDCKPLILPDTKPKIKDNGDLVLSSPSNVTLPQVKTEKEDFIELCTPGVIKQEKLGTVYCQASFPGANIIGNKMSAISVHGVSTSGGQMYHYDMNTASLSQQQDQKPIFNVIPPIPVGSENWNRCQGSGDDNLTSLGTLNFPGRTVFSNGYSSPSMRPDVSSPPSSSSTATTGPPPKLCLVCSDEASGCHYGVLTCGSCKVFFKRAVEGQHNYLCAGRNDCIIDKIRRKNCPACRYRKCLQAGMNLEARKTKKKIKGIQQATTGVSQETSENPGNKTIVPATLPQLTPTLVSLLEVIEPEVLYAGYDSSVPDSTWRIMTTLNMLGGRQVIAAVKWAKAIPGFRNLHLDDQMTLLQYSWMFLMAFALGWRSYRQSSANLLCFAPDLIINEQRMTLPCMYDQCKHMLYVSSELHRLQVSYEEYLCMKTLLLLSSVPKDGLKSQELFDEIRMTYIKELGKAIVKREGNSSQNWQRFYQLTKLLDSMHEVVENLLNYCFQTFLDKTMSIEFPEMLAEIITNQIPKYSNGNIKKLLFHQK

Regarding `C1CCC2CCCCC2C1` (configuration not stated), the Potency result in test [1], in test [2], in test [3], in [4], in [5] and in [6] was “inactive” throughout. The Potency entry in test [7], in test [9], in test [14], in [16] and in test [17] was “inactive” in each case. Also, the activation in [8] was 11.1%; in test [15], -0.562%. The outcome in [10], in [11], in test [12] and in [19] was inactive. Moreover, in test [13], the activity change % (negative = inhibition) is 10.1%. Also, the max response in [18] is 1.72%.
As for `C=CC(C)=O`, the Potency entry in test [20], in test [1], in test [2], in test [3], in test [4] and in test [5] was “inactive” in each case. For the same compound, the Potency result in [6], in test [7], in test [9], in test [14], in [16] and in test [17] was “inactive” in each case. Further, the activation in [8] is -1.11%; in [15], -2.21%. Further, the result in [10], in [11] and in [19] was inactive. Besides, the max response in [18] is 1.84%.
On to `NC(CO)Cc1ccccc1` (configuration not stated), for which the Potency entry in [20] is “inactive”.
On to `C=CC1CC=CCC1` (configuration not stated), for which the Potency entry in test [20], in test [1], in [2], in test [3], in test [5] and in [6] was “inactive” in each case. The Potency result in [7], in test [9] and in test [14] was “inactive” each time. Further, the Potency in [4] is 39.8 µM (active). In addition, the activation in test [8] was -1.79% and -4.91%; in test [15] it was -3.44%. The outcome in [10], in [11], in test [12] and in [19] was inactive. For the same compound, the activity change % (negative = inhibition) in test [13] was 13.7% and -3.35%. In addition, the max response in [18] is -0.819% and 2.71%.
Regarding `CCN(CC)c1ccccc1`, the Potency result in test [20], in [1], in test [2], in test [3], in test [4] and in [5] was “inactive” in each case. Further, the Potency result in test [6], in test [7], in test [9], in test [14], in test [16] and in [17] was “inactive” throughout. The values for the activation in [8] and in test [15] were -4.16% and 0.724%, respectively. Besides, the result in test [11], in test [12] and in test [19] was inactive. Besides, the activity change % (negative = inhibition) in test [13] is -7.69%. The max response in test [18] was -0.145%.
On to `C=CC(=O)OCC`, for which the Potency entry in test [20], in [1], in test [2], in test [3], in test [4] and in [5] was “inactive” each time. Further, the Potency result in test [6], in test [7], in test [9], in test [14], in [16] and in test [17] was “inactive” in each case. For the same compound, the activation in [8] is 2.08%. Further, the result in test [10], in [11], in test [12] and in test [19] was inactive. Moreover, in test [13], the activity change % (negative = inhibition) was -5%. In addition, the max response in [18] is -4.65%.
Take `C[N+](C)(C)Cc1ccccc1`: the Potency result in test [20], in [1], in [3], in [4], in test [5] and in test [6] was “inactive” in each case. In addition, the Potency result in [7], in test [9], in test [14], in test [16] and in [17] was “inactive” throughout. Further, the activation in test [8] was -1.14%. In addition, the result in [10], in test [11], in [12] and in test [19] was inactive. Moreover, the activity change % (negative = inhibition) in [13] is -5.57% and -5.51%. For the same compound, the max response in test [18] was -3.63% and -0.669%.
For `CCCSC(=O)Cl`, the Potency result in [20], in test [1], in test [3], in [4], in test [5] and in test [6] was “inactive” in each case. The Potency entry in [7], in [9], in [14], in [16] and in test [17] was “inactive” in each case. Besides, the activation is 2.44% in [8] and -3.85% in test [15]. The outcome in test [10], in [11], in test [12] and in test [19] was inactive. Moreover, the activity change % (negative = inhibition) in test [13] is -14.3%. Moreover, the max response in test [18] was -3.99%.
For the compound `CC[C@@H]1CN2CC[C@@H]1C[C@H]2[C@H](O)c1ccnc2ccc(OC)cc12`, the Potency result in test [20] was “inactive”.
